In PubChem BioAssay AID1159580 (chemical genetic matrix, 2015):
The campaign covered roughly 5,500 compounds. About 2,000 (36%) were called active. Roughly 18% stayed inconclusive and do not appear here. No stated cut-off is given here; in the data, active means normalized growth mostly below about 0.91 (no sharp cut-off); inconclusive means no clear call, values can overlap the other calls; inactive means mostly above about 0.92. The list shows a part of the results.

Test: chemical genetic growth profiling, strain panel (AID 1159580);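 further: tested at 20 µM; growth read once vehicle control cultures reached saturation at 30 °C; 1 = growth at the plate median or of vehicle wells; lower values mean less growth of the strain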
Conditions: growth OD

Measured: normalized growth

O=C(O)c1c2ccccc2cc2ccccc12
inactive: S. cerevisiae deletion strains, locus YJR043C, strain POL32, active compounds read low 1.04 | S. cerevisiae deletion strains, locus YJR075W, strain HOC1, active compounds read low 1.01 | S. cerevisiae deletion strains, locus YKL009W, strain mrt4, active compounds read low 0.989 | S. cerevisiae deletion strains, locus YKL068W, active compounds read low 0.971 | S. cerevisiae deletion strains, locus YKL085W, strain MDH1 (second series), active compounds read low 0.958 | S. cerevisiae deletion strains, locus YKL085W, strain MDH1, active compounds read low 0.958 | S. cerevisiae deletion strains, locus YKL160W, strain elf1, active compounds read low 0.991 | S. cerevisiae deletion strains, locus YKL190W, strain CNB1, active compounds read low 1.02 | S. cerevisiae deletion strains, locus YKR001C, strain vps1, active compounds read low 0.981 | S. cerevisiae deletion strains, locus YKR026C, strain gcn3, active compounds read low 1 | S. cerevisiae deletion strains, locus YKR091W, strain srl3, active compounds read low 0.986 | S. cerevisiae deletion strains, locus YLL001W, strain dnm1, active compounds read low 1 | S. cerevisiae deletion strains, locus YLL026W, active compounds read low 0.996 | S. cerevisiae deletion strains, locus YLL041C, strain sdh2, active compounds read low 0.992 | S. cerevisiae deletion strains, locus YLR027C, strain aat2, active compounds read low 0.999 | S. cerevisiae deletion strains, locus YLR039C, strain RIC1, active compounds read low 1.04 | S. cerevisiae deletion strains, locus YLR058C, strain SHM2, active compounds read low 1.02 | S. cerevisiae deletion strains, locus YLR102C, strain apc9, active compounds read low 0.983 | S. cerevisiae deletion strains, locus YLR221C, strain rsa3, active compounds read low 0.973 | S. cerevisiae deletion strains, locus YLR258W, strain gsy2, active compounds read low 0.992 | S. cerevisiae deletion strains, locus YLR262C, strain YPT6 (second series), active compounds read low 0.976 | S. cerevisiae deletion strains, locus YLR262C, strain YPT6, active compounds read low 1.03 | S. cerevisiae deletion strains, locus YLR268W, strain sec22, active compounds read low 0.986 | S. cerevisiae deletion strains, locus YLR320W, strain mms22, active compounds read low 1 | S. cerevisiae deletion strains, locus YLR330W, strain CHS5, active compounds read low 1.02 | S. cerevisiae deletion strains, locus YLR342W, strain FKS1 (second series), active compounds read low 0.971 | S. cerevisiae deletion strains, locus YLR342W, strain FKS1, active compounds read low 1 | S. cerevisiae deletion strains, locus YLR357W, strain rsc2, active compounds read low 1.06 | S. cerevisiae deletion strains, locus YLR370C, strain arc18, active compounds read low 0.998 | S. cerevisiae deletion strains, locus YLR371W, strain rom2, active compounds read low 0.992 | S. cerevisiae deletion strains, locus YLR384C, strain iki3, active compounds read low 0.992 | S. cerevisiae deletion strains, locus YLR418C, strain cdc73, active compounds read low 0.96 | S. cerevisiae deletion strains, locus YML016C, strain PPZ1, active compounds read low 1.01 | S. cerevisiae deletion strains, locus YML032C, strain rad52, active compounds read low 0.954 | S. cerevisiae deletion strains, locus YML120C, strain ndi1, active compounds read low 0.965 | S. cerevisiae deletion strains, locus YML124C, strain tub3, active compounds read low 0.985 | S. cerevisiae deletion strains, locus YMR058W, strain fet3, active compounds read low 1.01 | S. cerevisiae deletion strains, locus YMR078C, strain ctf18, active compounds read low 0.974 | S. cerevisiae deletion strains, locus YMR125W, strain sto1, active compounds read low 1.03 | S. cerevisiae deletion strains, locus YMR129W, active compounds read low 0.987 | S. cerevisiae deletion strains, locus YMR205C, strain PFK2, active compounds read low 1.01 | S. cerevisiae deletion strains, locus YMR223W, strain ubp8, active compounds read low 0.962 | S. cerevisiae deletion strains, locus YMR231W, strain pep5, active compounds read low 0.979 | S. cerevisiae deletion strains, locus YMR263W, strain SAP30, active compounds read low 1.02 | S. cerevisiae deletion strains, locus YMR307W, strain GAS1, active compounds read low 1.13 | S. cerevisiae deletion strains, locus YNL067W, strain RPL9B, active compounds read low 1.02 | S. cerevisiae deletion strains, locus YNL071W, strain lat1, active compounds read low 0.948 | S. cerevisiae deletion strains, locus YNL128W, strain TEP1, active compounds read low 1.02 | S. cerevisiae deletion strains, locus YNL153C, strain GIM3, active compounds read low 1.02 | S. cerevisiae deletion strains, locus YNL209W, strain ssb2, active compounds read low 1 | S. cerevisiae deletion strains, locus YNL233W, strain BNI4, active compounds read low 1.02 | S. cerevisiae deletion strains, locus YNL248C, strain rpa49, active compounds read low 0.993 | S. cerevisiae deletion strains, locus YNL250W, strain rad50, active compounds read low 0.965 | S. cerevisiae deletion strains, locus YNL271C, strain bni1, active compounds read low 0.949 | S. cerevisiae deletion strains, locus YNL298W, strain CLA4, active compounds read low 0.948 | S. cerevisiae deletion strains, locus YNL307C, strain MCK1, active compounds read low 0.969 | S. cerevisiae deletion strains, locus YNL322C, strain KRE1 (second series), active compounds read low 0.998 | S. cerevisiae deletion strains, locus YNL322C, strain KRE1, active compounds read low 1.02 | S. cerevisiae deletion strains, locus YNR049C, strain mso1, active compounds read low 1.01 | S. cerevisiae deletion strains, locus YNR052C, strain pop2, active compounds read low 0.982 | S. cerevisiae deletion strains, locus YOL006C, strain TOP1, active compounds read low 0.989 | S. cerevisiae deletion strains, locus YOL012C, strain htz1 0.952 | S. cerevisiae deletion strains, locus YOL147C, strain pex11, active compounds read low 0.986 | S. cerevisiae deletion strains, locus YOR001W, strain rrp6, active compounds read low 0.957 | S. cerevisiae deletion strains, locus YOR061W, strain CKA2, active compounds read low 1.01 | S. cerevisiae deletion strains, locus YOR069W, strain VPS5, active compounds read low 1.01 | S. cerevisiae deletion strains, locus YOR070C, strain gyp1, active compounds read low 0.999 | S. cerevisiae deletion strains, locus YOR080W, strain dia2, active compounds read low 1.01 | S. cerevisiae deletion strains, locus YOR083W, strain WHI5, active compounds read low 0.915 | S. cerevisiae deletion strains, locus YOR106W, strain vam3, active compounds read low 0.95 | S. cerevisiae deletion strains, locus YOR136W, strain idh2, active compounds read low 0.978 | S. cerevisiae deletion strains, locus YOR144C, strain elg1, active compounds read low 0.987 | S. cerevisiae deletion strains, locus YOR184W, strain ser1, active compounds read low 0.965 | S. cerevisiae deletion strains, locus YOR265W, strain rbl2, active compounds read low 0.996 | S. cerevisiae deletion strains, locus YOR270C, strain vph1, active compounds read low 0.973 | S. cerevisiae deletion strains, locus YOR290C, strain snf2, active compounds read low 0.999 | S. cerevisiae deletion strains, locus YOR316C, strain cot1, active compounds read low 0.983 | S. cerevisiae deletion strains, locus YPL051W, strain arl3, active compounds read low 0.982 | S. cerevisiae deletion strains, locus YPL055C, strain LGE1, active compounds read low 1.03 | S. cerevisiae deletion strains, locus YPL078C, strain atp4, active compounds read low 1 | S. cerevisiae deletion strains, locus YPL106C, strain sse1, active compounds read low 0.947 | S. cerevisiae deletion strains, locus YPL240C, strain hsp82, active compounds read low 0.994 | S. cerevisiae deletion strains, locus YPL241C, strain CIN2, active compounds read low 0.982 | S. cerevisiae deletion strains, locus YPR119W, strain clb2, active compounds read low 0.979 | S. cerevisiae deletion strains, locus YPR141C, strain kar3, active compounds read low 0.948 | S. cerevisiae deletion strains, locus YPR163C, strain tif3, active compounds read low 0.984 | S. cerevisiae deletion strains, locus YPR167C, strain met16, active compounds read low 0.987 | S. cerevisiae deletion strains, strain wtn01, active compounds read low 0.987 | S. cerevisiae strains, strain wild type, active compounds read low 1.01
